Key:
[1] = biological target: T1, Testis-specific serine/threonine-protein kinase 1 (Homo sapiens) (UniProt Q9BXA7); settings: at 1 µM
T1 sequence (whole entry): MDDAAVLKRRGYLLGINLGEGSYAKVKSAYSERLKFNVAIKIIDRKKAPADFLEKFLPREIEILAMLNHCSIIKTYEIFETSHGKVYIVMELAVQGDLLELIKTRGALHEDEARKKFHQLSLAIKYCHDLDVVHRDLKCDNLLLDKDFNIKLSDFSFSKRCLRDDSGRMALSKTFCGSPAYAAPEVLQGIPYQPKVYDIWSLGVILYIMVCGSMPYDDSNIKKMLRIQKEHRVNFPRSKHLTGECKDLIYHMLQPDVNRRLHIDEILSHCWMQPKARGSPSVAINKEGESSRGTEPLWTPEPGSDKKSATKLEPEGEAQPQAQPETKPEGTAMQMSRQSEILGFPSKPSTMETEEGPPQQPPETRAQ

[2] = biological target: T1, Testis-specific serine/threonine-protein kinase 1 (Homo sapiens); settings: at 10 µM
[3] = biological target: T2, Testis-specific serine/threonine-protein kinase 2 (Homo sapiens) (UniProt Q96PF2); settings: at 10 µM
T2 sequence (whole entry): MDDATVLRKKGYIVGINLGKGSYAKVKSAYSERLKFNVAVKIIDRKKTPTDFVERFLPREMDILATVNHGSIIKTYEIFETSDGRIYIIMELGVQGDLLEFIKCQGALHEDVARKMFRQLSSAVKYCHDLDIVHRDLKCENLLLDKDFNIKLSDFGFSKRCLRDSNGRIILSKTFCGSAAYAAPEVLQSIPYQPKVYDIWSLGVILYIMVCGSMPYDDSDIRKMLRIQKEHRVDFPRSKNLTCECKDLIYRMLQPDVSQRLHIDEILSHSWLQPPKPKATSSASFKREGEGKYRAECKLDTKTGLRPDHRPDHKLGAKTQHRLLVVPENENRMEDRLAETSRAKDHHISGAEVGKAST

[4] = biological target: T3, Tyrosine-protein kinase Tec (Homo sapiens) (UniProt P42680); settings: at 1 µM
T3 sequence (whole entry): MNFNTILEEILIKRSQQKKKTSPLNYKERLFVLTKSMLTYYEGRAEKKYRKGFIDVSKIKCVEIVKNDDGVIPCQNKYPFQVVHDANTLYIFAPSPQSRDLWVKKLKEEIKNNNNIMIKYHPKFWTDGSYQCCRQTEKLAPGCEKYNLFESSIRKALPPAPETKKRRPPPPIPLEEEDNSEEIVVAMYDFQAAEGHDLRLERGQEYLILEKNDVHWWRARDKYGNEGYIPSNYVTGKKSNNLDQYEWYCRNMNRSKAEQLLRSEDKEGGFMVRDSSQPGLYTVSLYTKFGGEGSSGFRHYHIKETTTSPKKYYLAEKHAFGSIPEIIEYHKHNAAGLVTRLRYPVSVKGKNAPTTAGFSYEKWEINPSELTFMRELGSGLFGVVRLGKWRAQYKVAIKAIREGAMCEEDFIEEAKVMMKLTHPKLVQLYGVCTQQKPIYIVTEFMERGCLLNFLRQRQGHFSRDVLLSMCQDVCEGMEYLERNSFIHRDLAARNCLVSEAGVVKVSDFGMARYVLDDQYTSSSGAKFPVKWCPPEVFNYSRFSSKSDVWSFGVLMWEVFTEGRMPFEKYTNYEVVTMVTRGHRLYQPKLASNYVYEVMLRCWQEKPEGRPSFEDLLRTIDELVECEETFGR

[5] = biological target: T3, Tyrosine-protein kinase Tec (Homo sapiens); settings: at 10 µM
[6] = biological target: Angiopoietin-1 receptor (Homo sapiens) (UniProt Q02763); settings: at 1 µM
[7] = biological target: Angiopoietin-1 receptor (Homo sapiens) (UniProt Q02763); settings: at 10 µM
[8] = biological target: High affinity nerve growth factor receptor (Homo sapiens) (UniProt P04629); settings: at 1 µM
[9] = biological target: High affinity nerve growth factor receptor (Homo sapiens) (UniProt P04629); settings: at 10 µM
[10] = biological target: BDNF/NT-3 growth factors receptor (Homo sapiens) (UniProt Q16620); settings: at 1 µM
[11] = biological target: BDNF/NT-3 growth factors receptor (Homo sapiens) (UniProt Q16620); settings: at 10 µM
[12] = biological target: T4, Tyrosine-protein kinase TXK (Homo sapiens) (UniProt P42681); settings: at 1 µM
T4 sequence (whole entry): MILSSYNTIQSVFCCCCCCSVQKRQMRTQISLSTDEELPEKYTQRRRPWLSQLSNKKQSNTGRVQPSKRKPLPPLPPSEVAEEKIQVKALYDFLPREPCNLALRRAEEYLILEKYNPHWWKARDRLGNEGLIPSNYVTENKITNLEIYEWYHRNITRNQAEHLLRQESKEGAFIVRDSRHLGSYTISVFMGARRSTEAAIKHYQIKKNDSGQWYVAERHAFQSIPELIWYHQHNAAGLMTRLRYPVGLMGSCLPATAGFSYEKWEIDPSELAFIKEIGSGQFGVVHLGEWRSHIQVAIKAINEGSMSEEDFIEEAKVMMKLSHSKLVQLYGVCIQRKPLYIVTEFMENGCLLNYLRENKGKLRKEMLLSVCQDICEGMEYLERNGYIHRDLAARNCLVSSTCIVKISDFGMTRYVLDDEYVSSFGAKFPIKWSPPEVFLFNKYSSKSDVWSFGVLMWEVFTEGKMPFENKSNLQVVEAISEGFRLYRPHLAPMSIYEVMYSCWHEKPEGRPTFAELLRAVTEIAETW

[13] = biological target: T4, Tyrosine-protein kinase TXK (Homo sapiens); settings: at 10 µM
[14] = biological target: T5, Serine/threonine-protein kinase ULK2 (Homo sapiens) (UniProt Q8IYT8); settings: at 1 µM
T5 sequence (whole entry): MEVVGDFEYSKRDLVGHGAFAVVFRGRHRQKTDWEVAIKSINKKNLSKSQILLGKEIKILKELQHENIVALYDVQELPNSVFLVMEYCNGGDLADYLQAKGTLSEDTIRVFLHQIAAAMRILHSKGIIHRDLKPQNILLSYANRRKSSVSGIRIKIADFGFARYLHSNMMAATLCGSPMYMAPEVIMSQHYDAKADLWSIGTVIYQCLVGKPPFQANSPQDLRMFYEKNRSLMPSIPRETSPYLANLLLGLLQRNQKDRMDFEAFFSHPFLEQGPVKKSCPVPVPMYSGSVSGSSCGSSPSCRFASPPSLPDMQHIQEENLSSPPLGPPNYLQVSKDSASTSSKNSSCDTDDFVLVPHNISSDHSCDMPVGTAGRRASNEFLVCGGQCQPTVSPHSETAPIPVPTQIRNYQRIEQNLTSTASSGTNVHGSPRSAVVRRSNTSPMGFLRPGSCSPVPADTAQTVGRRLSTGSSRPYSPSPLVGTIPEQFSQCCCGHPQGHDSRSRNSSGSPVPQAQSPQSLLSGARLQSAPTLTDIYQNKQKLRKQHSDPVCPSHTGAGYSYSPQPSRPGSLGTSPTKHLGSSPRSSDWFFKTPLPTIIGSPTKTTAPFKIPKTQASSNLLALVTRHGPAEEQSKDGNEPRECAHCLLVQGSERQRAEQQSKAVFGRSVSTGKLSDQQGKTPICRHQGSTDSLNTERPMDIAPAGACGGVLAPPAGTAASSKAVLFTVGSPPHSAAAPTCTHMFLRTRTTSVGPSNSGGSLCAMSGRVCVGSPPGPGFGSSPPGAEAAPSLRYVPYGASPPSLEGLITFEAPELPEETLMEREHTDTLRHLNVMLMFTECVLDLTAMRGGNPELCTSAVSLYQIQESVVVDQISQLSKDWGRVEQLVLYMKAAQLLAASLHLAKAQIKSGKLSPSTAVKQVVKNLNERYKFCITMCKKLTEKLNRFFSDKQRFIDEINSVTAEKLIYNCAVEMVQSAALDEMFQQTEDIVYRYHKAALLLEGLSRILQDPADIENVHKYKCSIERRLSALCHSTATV

[15] = biological target: T5, Serine/threonine-protein kinase ULK2 (Homo sapiens); settings: at 10 µM
[16] = biological target: T6, Serine/threonine-protein kinase ULK3 (Homo sapiens) (UniProt Q6PHR2); settings: at 1 µM
T6 sequence (whole entry): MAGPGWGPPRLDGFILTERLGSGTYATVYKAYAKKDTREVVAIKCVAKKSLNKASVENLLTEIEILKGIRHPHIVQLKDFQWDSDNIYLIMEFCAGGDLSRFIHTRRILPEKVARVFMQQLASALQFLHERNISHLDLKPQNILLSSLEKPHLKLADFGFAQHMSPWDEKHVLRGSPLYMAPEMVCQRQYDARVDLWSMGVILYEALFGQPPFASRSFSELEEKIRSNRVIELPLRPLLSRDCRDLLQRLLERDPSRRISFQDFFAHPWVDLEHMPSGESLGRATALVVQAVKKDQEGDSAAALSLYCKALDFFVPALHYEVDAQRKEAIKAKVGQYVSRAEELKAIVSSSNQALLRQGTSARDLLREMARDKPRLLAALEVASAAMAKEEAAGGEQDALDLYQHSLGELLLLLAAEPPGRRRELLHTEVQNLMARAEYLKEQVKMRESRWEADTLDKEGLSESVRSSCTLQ

[17] = biological target: T6, Serine/threonine-protein kinase ULK3 (Homo sapiens); settings: at 10 µM
[18] = biological target: Serine/threonine-protein kinase VRK2 (Homo sapiens) (UniProt Q86Y07); settings: at 1 µM
[19] = biological target: Serine/threonine-protein kinase VRK2 (Homo sapiens) (UniProt Q86Y07); settings: at 10 µM
[20] = biological target: Serine/threonine-protein kinase WNK2 (Homo sapiens) (UniProt Q9Y3S1); settings: at 1 µM;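 also: residual WNK2 kinase activity expressed as percent of uninhibited control, assayed in MOPS buffer at pH 7.0 containing EDTA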
Sequence of Serine/threonine-protein kinase WNK2 (Homo sapiens) (Q9Y3S1 whole entry): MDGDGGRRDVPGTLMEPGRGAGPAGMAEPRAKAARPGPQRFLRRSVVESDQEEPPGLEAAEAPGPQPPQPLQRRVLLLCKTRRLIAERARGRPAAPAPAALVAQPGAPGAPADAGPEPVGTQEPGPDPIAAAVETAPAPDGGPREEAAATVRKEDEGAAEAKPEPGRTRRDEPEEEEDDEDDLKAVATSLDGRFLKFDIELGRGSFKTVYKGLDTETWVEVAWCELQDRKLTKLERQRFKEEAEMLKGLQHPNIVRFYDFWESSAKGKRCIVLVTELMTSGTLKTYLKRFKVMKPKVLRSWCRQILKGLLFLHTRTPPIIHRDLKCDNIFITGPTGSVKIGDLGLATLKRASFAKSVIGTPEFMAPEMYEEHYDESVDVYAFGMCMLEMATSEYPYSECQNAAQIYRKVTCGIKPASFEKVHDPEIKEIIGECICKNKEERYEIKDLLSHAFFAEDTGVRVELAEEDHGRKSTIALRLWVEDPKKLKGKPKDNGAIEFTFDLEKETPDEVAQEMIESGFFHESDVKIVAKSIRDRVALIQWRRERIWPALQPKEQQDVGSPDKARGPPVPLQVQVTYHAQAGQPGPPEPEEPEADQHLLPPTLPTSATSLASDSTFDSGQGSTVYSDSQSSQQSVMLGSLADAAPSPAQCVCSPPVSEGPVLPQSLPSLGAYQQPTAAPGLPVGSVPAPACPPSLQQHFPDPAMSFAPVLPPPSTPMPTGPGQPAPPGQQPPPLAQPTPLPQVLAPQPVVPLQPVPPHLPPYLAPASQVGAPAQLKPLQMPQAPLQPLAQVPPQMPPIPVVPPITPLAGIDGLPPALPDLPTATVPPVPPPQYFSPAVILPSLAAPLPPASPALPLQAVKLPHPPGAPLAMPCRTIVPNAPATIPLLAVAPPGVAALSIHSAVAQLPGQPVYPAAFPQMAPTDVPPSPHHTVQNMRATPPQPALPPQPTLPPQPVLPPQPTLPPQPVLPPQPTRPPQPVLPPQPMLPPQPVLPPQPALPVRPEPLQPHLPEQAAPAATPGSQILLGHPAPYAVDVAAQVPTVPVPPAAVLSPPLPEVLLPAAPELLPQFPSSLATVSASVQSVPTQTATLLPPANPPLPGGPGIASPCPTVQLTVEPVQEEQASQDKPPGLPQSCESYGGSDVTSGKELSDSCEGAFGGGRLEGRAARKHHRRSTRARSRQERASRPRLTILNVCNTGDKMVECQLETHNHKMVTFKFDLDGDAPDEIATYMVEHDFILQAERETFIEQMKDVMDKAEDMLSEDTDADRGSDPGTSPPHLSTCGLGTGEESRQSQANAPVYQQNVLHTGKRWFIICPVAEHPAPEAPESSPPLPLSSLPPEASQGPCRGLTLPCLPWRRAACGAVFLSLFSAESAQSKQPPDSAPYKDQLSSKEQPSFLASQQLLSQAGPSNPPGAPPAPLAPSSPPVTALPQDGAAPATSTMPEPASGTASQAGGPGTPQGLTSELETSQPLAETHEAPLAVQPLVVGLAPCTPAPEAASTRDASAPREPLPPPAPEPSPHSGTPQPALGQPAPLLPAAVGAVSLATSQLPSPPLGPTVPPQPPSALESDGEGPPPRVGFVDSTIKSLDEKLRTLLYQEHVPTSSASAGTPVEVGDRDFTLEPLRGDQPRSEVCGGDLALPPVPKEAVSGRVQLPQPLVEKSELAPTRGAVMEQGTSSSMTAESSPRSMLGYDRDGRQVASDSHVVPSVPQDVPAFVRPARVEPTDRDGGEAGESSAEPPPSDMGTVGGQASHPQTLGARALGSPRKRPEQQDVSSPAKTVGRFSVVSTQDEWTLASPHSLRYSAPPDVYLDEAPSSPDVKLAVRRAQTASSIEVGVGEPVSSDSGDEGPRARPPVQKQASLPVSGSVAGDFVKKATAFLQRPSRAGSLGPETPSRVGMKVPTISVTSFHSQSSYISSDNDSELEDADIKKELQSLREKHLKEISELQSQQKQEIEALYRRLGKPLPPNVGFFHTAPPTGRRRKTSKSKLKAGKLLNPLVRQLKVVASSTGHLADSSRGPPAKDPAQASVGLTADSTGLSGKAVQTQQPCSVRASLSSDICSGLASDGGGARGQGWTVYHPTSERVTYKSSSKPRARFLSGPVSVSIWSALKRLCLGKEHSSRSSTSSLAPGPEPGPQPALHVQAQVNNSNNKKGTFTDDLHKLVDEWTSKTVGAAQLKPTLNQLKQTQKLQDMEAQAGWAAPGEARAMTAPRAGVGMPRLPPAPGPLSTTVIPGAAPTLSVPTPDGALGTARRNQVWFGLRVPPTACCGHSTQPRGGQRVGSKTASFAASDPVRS

Sequence of BDNF/NT-3 growth factors receptor (Homo sapiens) (Q16620 32-822 limits assumed): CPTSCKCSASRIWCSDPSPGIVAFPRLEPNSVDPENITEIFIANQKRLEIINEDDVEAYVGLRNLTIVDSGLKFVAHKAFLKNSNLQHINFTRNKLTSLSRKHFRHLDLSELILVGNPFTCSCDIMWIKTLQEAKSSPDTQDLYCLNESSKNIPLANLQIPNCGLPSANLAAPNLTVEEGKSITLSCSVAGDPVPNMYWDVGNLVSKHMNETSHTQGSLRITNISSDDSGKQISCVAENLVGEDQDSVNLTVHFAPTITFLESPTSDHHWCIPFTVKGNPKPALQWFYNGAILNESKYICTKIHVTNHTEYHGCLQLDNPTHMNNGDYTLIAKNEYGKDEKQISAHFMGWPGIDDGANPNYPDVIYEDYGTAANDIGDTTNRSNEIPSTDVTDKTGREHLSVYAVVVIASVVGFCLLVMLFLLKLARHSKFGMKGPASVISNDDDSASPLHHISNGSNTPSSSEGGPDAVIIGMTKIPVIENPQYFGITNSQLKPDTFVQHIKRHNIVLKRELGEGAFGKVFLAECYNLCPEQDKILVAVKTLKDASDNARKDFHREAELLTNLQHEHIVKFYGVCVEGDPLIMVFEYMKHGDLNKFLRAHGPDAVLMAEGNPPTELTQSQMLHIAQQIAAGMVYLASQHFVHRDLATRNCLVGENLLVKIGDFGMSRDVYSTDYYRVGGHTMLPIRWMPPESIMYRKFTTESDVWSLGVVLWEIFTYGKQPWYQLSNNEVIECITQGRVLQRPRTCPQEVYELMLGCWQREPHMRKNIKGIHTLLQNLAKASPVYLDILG
Sequence of High affinity nerve growth factor receptor (Homo sapiens) (P04629 33-796 limits assumed): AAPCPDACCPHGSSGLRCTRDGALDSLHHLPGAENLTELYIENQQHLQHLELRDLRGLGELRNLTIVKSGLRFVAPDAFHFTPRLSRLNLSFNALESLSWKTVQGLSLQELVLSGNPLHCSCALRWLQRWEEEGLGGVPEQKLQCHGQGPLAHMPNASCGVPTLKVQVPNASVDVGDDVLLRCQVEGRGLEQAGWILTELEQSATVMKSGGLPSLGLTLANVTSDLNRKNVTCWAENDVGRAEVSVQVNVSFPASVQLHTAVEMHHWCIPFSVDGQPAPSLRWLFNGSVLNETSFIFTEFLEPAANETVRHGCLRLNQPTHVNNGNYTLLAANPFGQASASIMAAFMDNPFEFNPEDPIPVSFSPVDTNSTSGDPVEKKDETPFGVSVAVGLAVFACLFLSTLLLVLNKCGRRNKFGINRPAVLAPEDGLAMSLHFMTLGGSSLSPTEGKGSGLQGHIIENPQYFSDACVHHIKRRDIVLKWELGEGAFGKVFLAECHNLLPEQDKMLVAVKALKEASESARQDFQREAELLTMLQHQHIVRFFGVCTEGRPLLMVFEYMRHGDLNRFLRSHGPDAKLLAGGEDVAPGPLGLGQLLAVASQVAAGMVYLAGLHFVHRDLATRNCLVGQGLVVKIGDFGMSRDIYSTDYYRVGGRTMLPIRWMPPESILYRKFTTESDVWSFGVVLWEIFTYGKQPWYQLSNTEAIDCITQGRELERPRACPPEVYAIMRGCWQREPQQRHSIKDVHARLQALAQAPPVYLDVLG
Sequence of Angiopoietin-1 receptor (Homo sapiens) (Q02763 whole entry): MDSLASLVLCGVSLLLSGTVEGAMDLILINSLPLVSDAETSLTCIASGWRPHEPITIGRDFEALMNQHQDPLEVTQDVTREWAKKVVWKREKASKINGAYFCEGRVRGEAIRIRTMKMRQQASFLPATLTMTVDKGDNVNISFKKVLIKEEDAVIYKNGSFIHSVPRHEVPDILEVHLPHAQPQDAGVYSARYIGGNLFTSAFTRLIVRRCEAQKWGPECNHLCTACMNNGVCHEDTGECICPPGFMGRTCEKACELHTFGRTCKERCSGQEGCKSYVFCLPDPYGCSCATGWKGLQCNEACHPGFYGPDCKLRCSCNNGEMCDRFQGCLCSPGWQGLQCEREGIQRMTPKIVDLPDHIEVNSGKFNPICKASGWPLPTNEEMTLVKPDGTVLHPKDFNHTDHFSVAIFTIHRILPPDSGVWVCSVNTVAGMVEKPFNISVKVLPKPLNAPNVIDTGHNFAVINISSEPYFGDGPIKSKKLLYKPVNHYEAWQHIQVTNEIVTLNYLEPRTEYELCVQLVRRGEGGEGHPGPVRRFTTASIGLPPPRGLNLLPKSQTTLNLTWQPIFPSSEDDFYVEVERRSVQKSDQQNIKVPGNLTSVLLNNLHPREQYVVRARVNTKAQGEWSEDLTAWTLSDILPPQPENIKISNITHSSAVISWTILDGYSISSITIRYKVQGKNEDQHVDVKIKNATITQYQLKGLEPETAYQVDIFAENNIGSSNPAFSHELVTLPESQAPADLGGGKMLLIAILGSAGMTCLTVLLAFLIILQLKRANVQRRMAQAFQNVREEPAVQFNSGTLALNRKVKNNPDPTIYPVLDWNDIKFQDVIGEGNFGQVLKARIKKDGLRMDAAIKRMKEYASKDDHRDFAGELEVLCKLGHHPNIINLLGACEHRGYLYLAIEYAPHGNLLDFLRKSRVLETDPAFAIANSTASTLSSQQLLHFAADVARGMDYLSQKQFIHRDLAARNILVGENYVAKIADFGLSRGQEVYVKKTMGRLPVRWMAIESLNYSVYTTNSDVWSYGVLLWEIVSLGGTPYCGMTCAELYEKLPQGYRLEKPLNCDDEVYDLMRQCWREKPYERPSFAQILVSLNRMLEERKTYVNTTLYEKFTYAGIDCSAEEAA

Compound	residual activity [1] [%]	residual activity [2] [%]	residual activity [3] [%]	residual activity [4] [%]	residual activity [5] [%]	residual activity [6] [%]	residual activity [7] [%]	residual activity [8] [%]	residual activity [9] [%]	residual activity [10] [%]	residual activity [11] [%]	residual activity [12] [%]	residual activity [13] [%]	residual activity [14] [%]	residual activity [15] [%]	residual activity [16] [%]	residual activity [17] [%]	residual activity [18]	residual activity [19] [%]	residual activity [20]
Oc1n[nH]c2nnc(-c3c(-c4ccccc4)nn4ccccc34)cc12	82	93	83	85	66	97	93	83	70	98	84	73	67	91	91	92	95	89% (inactive)	82	93% (inactive)
Oc1c2ccccc2c2c3c(cccc13)N=N2	75	49	86	89	57	95	63	10	-1	32	5	58	23	90	45	73	43	78% (inactive)	36	79% (inactive)
O=C1NC(=O)/C(=C/c2ccc3c(c2)OC(F)(F)O3)S1	99	91	97	83	80	94	85	86	60	44	24	109	104	106	97	105	89	112% (inactive)	97	114% (inactive)
Cc1ccc(S(=O)(=O)/C=C/C#N)cc1	91	107	91	95	90	115	118	105	92	117	105	79	87	109	104	97	98	91% (inactive)	97	94% (inactive)
COc1ccc(C(=O)Nc2sc3c(c2C(N)=O)CCCC3)cc1OC	94	75	85	89	86	79	59	58	76	70	71	93	73	102	92	99	84	107% (inactive)	85	104% (inactive)
O=C(Nc1cccc(Nc2nccc(Nc3cccc(C(F)(F)F)c3)n2)c1)C1CC1	94	64	78	78	9	136	70	18	1	44	-5	60	15	101	88	97	66	93% (inactive)	85	104% (inactive)
Nc1n[nH]c2nnc(-c3c(-c4ccccc4)nn4ccccc34)cc12	87	90	86	82	50	94	72	68	24	94	52	77	60	95	96	92	87	89% (inactive)	68	88% (inactive)
Oc1ccc(-c2nc(-c3ccc(F)cc3)c(-c3ccncc3)[nH]2)cc1	112	83	113	87	55	109	49	107	83	99	61	78	43	112	104	102	95	117% (inactive)	86	118% (inactive)
COc1ccc(OC)c2c(=S)c3ccccc3[nH]c12	90	94	90	92	84	94	94	78	57	88	92	84	86	100	102	86	101	91% (inactive)	86	86% (inactive)
CC(C)n1cnc2/c(=N/c3cccc(Cl)c3)nc(NCCO)[nH]c21	94	60	81	71	31	91	89	24	1	8	2	68	37	68	31	42	11	71% (inactive)	19	90% (inactive)
CCC(=O)Nc1ccc2ncnc(Nc3cccc(Br)c3)c2c1	93	90	102	86	90	81	70	97	96	77	119	108	78	106	100	107	89	106% (inactive)	86	99% (inactive)
Cc1nc2cc3nc(-c4cccs4)cnc3cc2n1C	102	85	93	83	101	81	61	72	27	69	45	108	75	108	107	106	85	111% (inactive)	84	117% (inactive)
N#C/C(=C(\N)Sc1ccc(N)cc1)c1ccccc1C(F)(F)F	99	82	67	93	63	111	87	90	85	78	72	74	86	119	107	95	94	101% (inactive)	95	101% (inactive)

Reference: ChEMBL document CHEMBL2218924, “A broad activity screen in support of a chemogenomic map for kinase signalling research and drug discovery” (Biochem J, 2013)
